This passage reports inhibition results from ChEMBL document CHEMBL1961873, “Compounds: GSK PKIS; Assays: Nanosyn kinase panel” (2012).

In test [1] the target is Serine/threonine-protein kinase pim-2 (Homo sapiens) (UniProt Q9P1W9). The settings on record: at 1 µM.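 Further: each value is a mean of the inhibition measurements against the kinase.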
Test [2] concerns the target Serine/threonine-protein kinase pim-3 (Homo sapiens) (UniProt Q86V86). The settings on record: at 0.1 µM.
Test [3] has the same target. The settings on record: at 1 µM.
The target of test [4] is T1, MAP kinase-activated protein kinase 5 (Homo sapiens) (UniProt Q8IW41).
T1 sequence (whole entry): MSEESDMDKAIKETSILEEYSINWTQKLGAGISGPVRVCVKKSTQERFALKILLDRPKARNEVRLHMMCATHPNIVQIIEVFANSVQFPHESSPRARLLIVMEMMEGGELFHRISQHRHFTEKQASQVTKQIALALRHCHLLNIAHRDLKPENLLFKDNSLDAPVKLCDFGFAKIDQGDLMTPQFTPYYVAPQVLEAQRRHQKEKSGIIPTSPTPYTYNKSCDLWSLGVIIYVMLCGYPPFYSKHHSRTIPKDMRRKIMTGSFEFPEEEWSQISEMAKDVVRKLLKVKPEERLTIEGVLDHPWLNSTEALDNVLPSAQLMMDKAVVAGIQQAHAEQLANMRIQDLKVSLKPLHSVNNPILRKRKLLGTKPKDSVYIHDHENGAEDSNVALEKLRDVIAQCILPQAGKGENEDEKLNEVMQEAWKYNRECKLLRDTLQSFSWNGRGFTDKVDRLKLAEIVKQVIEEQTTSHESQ
The settings on record: at 0.1 µM.

The target of test [5] is T1, MAP kinase-activated protein kinase 5 (Homo sapiens). To be noted: at 1 µM.
The target of test [6] is Serine/threonine-protein kinase SIK1 (Homo sapiens) (UniProt P57059). The settings on record: at 0.1 µM.
Chain of Serine/threonine-protein kinase SIK1 (Homo sapiens) (P57059 whole entry): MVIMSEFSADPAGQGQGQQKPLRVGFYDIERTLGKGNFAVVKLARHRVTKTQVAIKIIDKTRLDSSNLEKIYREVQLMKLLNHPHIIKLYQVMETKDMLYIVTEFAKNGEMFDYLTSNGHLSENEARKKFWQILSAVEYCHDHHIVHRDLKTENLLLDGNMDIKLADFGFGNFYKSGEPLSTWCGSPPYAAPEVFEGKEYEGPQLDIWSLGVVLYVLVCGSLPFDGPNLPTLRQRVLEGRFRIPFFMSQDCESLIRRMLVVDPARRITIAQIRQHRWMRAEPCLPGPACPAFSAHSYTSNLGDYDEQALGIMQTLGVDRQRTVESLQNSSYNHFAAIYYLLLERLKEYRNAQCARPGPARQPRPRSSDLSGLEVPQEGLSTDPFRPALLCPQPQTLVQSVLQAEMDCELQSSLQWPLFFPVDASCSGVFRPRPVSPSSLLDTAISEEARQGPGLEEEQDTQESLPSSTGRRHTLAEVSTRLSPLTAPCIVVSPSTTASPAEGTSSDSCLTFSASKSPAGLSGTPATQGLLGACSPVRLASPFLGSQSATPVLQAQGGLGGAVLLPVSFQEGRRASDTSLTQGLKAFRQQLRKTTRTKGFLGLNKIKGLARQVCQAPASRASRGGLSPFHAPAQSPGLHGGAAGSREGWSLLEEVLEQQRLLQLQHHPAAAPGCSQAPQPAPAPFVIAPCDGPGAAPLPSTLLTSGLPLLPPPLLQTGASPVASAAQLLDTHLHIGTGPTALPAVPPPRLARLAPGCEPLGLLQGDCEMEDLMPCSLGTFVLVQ
For test [7] the target is unchanged. To be noted: at 1 µM.
The target of test [8] is Serine/threonine-protein kinase SIK2 (Homo sapiens) (UniProt Q9H0K1). To be noted: at 0.1 µM.
Chain of Serine/threonine-protein kinase SIK2 (Homo sapiens) (Q9H0K1 whole entry, looked up): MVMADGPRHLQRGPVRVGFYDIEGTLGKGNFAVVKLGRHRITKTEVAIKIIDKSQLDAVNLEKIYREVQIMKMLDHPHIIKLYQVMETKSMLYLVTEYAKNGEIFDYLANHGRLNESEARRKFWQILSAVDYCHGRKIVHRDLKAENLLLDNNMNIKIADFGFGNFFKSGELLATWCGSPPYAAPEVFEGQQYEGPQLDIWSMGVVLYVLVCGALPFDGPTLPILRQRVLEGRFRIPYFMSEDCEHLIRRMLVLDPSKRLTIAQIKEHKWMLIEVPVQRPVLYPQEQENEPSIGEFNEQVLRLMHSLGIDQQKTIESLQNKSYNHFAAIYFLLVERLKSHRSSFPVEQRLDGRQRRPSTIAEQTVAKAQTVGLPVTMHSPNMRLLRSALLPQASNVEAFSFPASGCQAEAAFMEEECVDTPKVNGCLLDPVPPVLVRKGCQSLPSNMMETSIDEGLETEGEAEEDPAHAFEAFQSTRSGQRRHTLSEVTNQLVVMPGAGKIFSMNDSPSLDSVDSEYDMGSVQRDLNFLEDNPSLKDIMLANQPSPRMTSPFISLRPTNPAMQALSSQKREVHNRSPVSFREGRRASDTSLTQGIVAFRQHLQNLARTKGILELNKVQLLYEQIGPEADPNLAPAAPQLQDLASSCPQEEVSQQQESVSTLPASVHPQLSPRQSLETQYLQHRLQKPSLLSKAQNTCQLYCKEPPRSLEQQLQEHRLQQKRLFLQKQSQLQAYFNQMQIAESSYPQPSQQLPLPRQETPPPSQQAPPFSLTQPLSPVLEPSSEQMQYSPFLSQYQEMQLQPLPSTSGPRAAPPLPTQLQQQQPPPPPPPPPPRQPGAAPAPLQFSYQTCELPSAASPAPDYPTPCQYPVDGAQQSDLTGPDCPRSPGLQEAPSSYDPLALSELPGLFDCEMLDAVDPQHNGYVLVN
For test [9] the target is unchanged. To be noted: at 1 µM.
Test [10] deals with T2, Serine/threonine-protein kinase TBK1 (Homo sapiens) (UniProt Q9UHD2).
T2 sequence (whole entry): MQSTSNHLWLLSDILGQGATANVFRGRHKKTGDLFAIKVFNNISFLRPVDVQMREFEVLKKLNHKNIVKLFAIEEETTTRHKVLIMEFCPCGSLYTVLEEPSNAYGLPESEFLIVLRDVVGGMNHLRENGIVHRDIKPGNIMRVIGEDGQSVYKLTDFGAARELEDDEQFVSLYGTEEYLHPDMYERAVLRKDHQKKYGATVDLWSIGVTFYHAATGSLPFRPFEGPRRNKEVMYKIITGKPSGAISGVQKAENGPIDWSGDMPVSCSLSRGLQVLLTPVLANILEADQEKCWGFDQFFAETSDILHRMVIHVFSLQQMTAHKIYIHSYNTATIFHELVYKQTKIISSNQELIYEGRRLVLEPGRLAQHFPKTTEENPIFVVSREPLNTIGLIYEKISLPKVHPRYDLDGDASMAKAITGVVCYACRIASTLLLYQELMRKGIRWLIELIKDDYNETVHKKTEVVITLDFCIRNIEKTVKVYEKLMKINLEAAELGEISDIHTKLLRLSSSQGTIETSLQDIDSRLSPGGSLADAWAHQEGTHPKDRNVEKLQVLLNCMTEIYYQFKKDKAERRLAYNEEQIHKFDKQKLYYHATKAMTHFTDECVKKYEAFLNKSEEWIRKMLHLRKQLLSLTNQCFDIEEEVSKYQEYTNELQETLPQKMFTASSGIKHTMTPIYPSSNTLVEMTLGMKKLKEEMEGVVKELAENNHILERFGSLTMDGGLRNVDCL
To be noted: at 0.1 µM.

Test [11] deals with T2, Serine/threonine-protein kinase TBK1 (Homo sapiens). The settings on record: at 1 µM.
In test [12] the target is T3, Testis-specific serine/threonine-protein kinase 1 (Homo sapiens) (UniProt Q9BXA7).
T3 sequence (whole entry): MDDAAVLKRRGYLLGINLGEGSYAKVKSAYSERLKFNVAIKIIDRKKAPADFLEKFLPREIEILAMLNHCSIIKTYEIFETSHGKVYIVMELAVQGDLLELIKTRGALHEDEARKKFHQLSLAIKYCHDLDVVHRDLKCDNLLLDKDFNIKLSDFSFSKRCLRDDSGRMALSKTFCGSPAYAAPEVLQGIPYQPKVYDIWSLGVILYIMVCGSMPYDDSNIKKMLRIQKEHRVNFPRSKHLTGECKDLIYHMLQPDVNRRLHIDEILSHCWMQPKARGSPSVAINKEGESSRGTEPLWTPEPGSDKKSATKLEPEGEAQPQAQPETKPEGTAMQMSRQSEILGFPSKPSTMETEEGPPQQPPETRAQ
To be noted: at 0.1 µM.

Test [13] has as its target T3, Testis-specific serine/threonine-protein kinase 1 (Homo sapiens). To be noted: at 1 µM.
Test [14] has as its target T4, Testis-specific serine/threonine-protein kinase 2 (Homo sapiens) (UniProt Q96PF2).
T4 sequence (whole entry): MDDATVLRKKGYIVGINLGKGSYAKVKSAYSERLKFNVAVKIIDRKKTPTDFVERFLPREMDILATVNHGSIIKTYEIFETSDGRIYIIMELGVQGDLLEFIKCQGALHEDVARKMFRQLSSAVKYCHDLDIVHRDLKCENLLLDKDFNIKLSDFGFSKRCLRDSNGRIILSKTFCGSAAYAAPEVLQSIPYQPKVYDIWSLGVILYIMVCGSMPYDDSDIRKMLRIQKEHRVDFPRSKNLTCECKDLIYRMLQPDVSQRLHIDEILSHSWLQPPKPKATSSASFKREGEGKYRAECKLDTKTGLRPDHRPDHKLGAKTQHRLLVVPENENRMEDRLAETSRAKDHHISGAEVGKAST
The settings on record: at 0.1 µM.

The target in test [15] is T4, Testis-specific serine/threonine-protein kinase 2 (Homo sapiens). To be noted: at 1 µM.
The target of test [16] is Casein kinase I isoform alpha (Homo sapiens) (UniProt P48729). To be noted: at 0.1 µM.
Chain of Casein kinase I isoform alpha (Homo sapiens) (P48729 2-337 limits assumed): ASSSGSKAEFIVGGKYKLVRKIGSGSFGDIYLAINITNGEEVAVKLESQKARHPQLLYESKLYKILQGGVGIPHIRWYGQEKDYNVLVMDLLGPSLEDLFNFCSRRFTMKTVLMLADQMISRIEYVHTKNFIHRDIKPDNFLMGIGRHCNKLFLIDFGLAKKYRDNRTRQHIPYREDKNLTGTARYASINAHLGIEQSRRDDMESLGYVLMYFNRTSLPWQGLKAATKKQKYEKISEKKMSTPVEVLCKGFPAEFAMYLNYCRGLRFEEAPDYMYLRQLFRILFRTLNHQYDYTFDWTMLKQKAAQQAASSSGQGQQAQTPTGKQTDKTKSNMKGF
Test [17] shares this target. To be noted: at 1 µM.
In test [18] the target is Casein kinase I isoform gamma-1 (Homo sapiens) (UniProt Q9HCP0). The settings on record: at 0.1 µM.
Chain of Casein kinase I isoform gamma-1 (Homo sapiens) (Q9HCP0 whole entry, looked up, canonical isoform): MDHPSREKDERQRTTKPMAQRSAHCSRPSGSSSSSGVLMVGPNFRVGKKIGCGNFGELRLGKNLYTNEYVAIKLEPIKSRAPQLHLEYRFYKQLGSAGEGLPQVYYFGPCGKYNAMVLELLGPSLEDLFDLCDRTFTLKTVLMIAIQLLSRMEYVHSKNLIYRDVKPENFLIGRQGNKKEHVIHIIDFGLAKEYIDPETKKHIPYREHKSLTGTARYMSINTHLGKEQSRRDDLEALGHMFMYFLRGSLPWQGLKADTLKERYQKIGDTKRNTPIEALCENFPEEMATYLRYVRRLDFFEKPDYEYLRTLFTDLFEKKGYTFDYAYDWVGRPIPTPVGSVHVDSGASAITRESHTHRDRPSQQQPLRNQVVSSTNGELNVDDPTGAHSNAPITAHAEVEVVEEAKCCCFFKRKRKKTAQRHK
The target is the same in test [19]. To be noted: at 1 µM.
Test [20] has as its target Casein kinase I isoform gamma-2 (Homo sapiens) (UniProt P78368). The settings on record: at 0.1 µM.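 Further: values are mean inhibition figures reported as part of the GSK PKIS dataset.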

Chain of Casein kinase I isoform gamma-2 (Homo sapiens) (P78368 whole entry, looked up, canonical isoform): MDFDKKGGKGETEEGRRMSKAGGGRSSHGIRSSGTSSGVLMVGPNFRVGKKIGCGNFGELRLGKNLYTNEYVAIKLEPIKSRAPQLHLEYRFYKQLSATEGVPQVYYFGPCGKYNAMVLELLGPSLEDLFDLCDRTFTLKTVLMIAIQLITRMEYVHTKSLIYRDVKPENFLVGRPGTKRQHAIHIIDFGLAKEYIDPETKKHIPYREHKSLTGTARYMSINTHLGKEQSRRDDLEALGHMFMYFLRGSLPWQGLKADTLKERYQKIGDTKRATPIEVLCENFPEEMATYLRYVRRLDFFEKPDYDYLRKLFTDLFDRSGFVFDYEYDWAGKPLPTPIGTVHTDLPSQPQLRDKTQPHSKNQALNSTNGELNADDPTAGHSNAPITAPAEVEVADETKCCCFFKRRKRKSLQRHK
Chain of Serine/threonine-protein kinase pim-2 (Homo sapiens) (Q9P1W9 whole entry, looked up): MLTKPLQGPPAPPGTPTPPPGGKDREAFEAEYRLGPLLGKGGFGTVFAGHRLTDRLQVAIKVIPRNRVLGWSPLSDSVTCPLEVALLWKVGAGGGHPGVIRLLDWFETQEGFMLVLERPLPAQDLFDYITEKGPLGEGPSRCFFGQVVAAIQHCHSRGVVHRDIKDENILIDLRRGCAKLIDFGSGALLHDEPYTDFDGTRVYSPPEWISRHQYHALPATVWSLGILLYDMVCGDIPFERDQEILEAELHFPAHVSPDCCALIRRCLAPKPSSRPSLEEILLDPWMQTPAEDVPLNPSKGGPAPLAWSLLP

With `N#Cc1c(NC(=O)CN2CCOCC2)sc2c1CCCC2`, the inhibition – broadly, the change of the read-out against control, counted positive when it falls – in [1] was 1.1%; in test [2], 0.45%; in test [3], 1.12%; in test [4], 1.41%; in test [5] it was 2.49%; in [6], 0.17%. In addition, the inhibition in test [7] was 6.91%; in test [8], 5.2%; in test [9] it was 8.69%; in test [10], 1.76%; in test [11] it was 4.24%; in test [12] it was -0.56%. Further, the inhibition in test [13] was 3.34%; in [14], 1.22%; in [15], 2.29%; in [16], 6.79%; in test [17], 6.01%; in test [18], 3.78%. Besides, the inhibition came to 5.69% in test [19] and 3.2% in test [20].
`CC(C)(CO)CNC(=O)c1ccc2c(c1)/C(=N/Nc1ccc(S(N)(=O)=O)cc1)C(=O)N2`: the inhibition in test [1] is 4.28%; in test [2], 1.57%; in [3], 14.2%; in test [4], -0.02%; in [5] it was -0.16%; in test [6], 3.06%. Also, the inhibition was 27.7% in test [7]; -1.9% in test [8]; 36% in test [9]; 21.7% in test [10]; 63.4% in test [11]; 0.17% in test [12]. Further, the inhibition was 11% in test [13]; 0.45% in test [14]; -0.69% in test [15]; -1.33% in test [16]; 7.84% in [17]; 0.88% in test [18]. The inhibition amounted to 4.11% in test [19] and 0.93% in [20].
`CC(=O)NCc1cccc(C#Cc2cncnc2Nc2ccc(OCc3cccc(F)c3)c(Cl)c2)c1`: the inhibition in [1] is 0.6%; in test [2], -0.57%; in test [3], -1.13%; in test [4], 0%; in test [5], 0.14%; in [6], 1.32%. Moreover, the inhibition in test [7] is 2.96%; in test [8] it was -1.4%; in test [9] it was 5.8%; in test [10], -0.27%; in test [11] it was 4.8%; in [12], 1.79%. In addition, the inhibition in [13] was 2.15%; in [14] it was 0.5%; in [15], 1.59%; in test [16], -1.4%; in [17], -0.4%; in test [18], 0.6%. Further, the inhibition was 0.01% in test [19] and -0.69% in [20].
For `NS(=O)(=O)c1ccc(Nc2ncc(-c3ccccc3)o2)cc1`, the inhibition in test [1] was 0.32%; in [2], -0.13%; in test [3], 0.88%; in test [4], 1.46%; in test [5] it was 1.61%; in test [6], 6.09%. For the same compound, the inhibition was determined as 9.25% in test [7]; 6.43% in test [8]; 18.9% in [9]; 3.13% in test [10]; 8.12% in [11]; 1.35% in test [12]. The inhibition stood at 2.89% in [13]; 1.54% in [14]; 1.1% in test [15]; 1.88% in [16]; 7.88% in [17]; 2.83% in test [18]. The inhibition in test [19] amounted to 4.94%; in test [20] it was 2.8%.
`Fc1ccc(-c2nn3ccccc3c2-c2ccncc2)cc1`: the inhibition in test [1] was -0.05%; in test [2], -0.94%; in [3], -1.43%; in test [4], 0.01%; in test [5], -0.42%; in test [6], 1.08%. For the same compound, the inhibition in test [7] came to 4.41%; in [8], 0%; in [9], 14.9%; in test [10] it was 2.66%; in test [11], 0.18%; in [12] it was 1.12%. The inhibition in test [13] is 1.44%; in test [14] it was -0.56%; in test [15] it was 0.24%; in [16], 13.7%; in test [17], 58.4%; in test [18], 1.48%. The inhibition stood at 8.01% in test [19] and 1.65% in test [20].
